# Test results reported in PMC7862700, “An all-to-all approach to the identification of sequence-specific readers for epigenetic DNA modifications on cytosine”.
# Key:
# Assay in all cases: DAPPL (digital affinity profiling via proximity ligation, sequencing); 10 mM Tris-HCl pH 7.5, 50 mM NaCl, 1 mM DTT, 4% glycerol, room temperature, 30 min; GST-TFs on glutathione beads, 16-mer random dsDNA library, 0.1% formaldehyde crosslink after washing; high values mean tight binding
# FEV = molecular target: T1, FEV (Homo sapiens, UniProt Q99581 1-238); conditions: protein: recombinant; tags: N-terminal GST; dsDNA, one strand shown
# T1 sequence: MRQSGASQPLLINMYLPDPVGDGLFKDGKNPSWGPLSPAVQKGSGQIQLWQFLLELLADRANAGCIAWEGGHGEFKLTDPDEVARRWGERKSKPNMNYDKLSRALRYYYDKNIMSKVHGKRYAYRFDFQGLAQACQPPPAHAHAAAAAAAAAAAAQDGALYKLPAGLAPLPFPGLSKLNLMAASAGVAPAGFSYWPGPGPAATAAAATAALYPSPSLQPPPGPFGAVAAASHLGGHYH
# How it was run: (§1)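 In yeast, human transcription factors were expressed with a GST fusion, then pulled down on glutathione beads and given DNA barcodes. Pooled with a tag-only sample, they were exposed to 200 nmole of a 16-mer random double-stranded DNA library (Tris/NaCl/DTT/glycerol buffer, room temperature, 30 min), washed, crosslinked with 0.1% formaldehyde, proximity-ligated using BsaI/T4 ligase for 1 h at 37 °C, PCR-amplified and read on an Illumina NextSeq500. Each hexamer's frequency of reads for a factor, divided by the matching frequency for the tag-only sample, gives the binding signal.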
# ETV5 = ETV5 (Homo sapiens, UniProt P41161 1-510); conditions: protein: recombinant; tags: N-terminal GST; dsDNA, one strand shown
# Sequence of ETV5 (P41161 whole entry): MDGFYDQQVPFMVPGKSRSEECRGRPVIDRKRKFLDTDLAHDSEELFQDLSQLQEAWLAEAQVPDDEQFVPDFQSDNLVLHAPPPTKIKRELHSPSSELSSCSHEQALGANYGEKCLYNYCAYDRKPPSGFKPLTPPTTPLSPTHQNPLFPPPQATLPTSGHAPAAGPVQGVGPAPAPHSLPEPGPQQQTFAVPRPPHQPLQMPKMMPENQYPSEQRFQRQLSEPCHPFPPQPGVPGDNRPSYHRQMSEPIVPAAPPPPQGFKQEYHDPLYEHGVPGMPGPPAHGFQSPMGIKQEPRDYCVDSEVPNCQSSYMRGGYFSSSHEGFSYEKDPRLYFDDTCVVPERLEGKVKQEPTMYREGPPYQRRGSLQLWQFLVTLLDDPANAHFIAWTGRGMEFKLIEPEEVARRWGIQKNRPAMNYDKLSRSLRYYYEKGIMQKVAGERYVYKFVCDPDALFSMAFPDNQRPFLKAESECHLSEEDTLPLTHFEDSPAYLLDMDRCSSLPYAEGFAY
# How it was run: as §1
# HSF1 = HSF1 (Homo sapiens, UniProt Q00613 1-529); conditions: protein: recombinant; tags: N-terminal GST; chain copies: 3; dsDNA, one strand shown
# Sequence of HSF1 (Q00613 whole entry): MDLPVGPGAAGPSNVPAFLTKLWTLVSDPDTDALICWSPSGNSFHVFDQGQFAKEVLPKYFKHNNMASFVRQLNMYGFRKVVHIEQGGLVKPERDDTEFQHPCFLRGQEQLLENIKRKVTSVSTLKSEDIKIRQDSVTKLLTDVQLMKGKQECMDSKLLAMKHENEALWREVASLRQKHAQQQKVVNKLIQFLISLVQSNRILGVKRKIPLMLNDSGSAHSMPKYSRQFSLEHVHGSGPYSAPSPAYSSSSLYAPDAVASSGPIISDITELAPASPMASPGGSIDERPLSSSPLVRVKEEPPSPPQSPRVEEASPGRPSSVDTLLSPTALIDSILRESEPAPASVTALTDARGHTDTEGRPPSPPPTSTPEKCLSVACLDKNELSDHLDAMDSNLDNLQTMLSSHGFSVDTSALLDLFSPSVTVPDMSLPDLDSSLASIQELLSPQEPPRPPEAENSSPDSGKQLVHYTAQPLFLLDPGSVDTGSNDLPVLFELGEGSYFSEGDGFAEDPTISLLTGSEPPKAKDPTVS
# How it was run: as §1
# SPIC = molecular target: T2, SPIC (Homo sapiens, UniProt Q8N5J4 1-248); conditions: protein: recombinant; tags: N-terminal GST; dsDNA, one strand shown
# T2 sequence: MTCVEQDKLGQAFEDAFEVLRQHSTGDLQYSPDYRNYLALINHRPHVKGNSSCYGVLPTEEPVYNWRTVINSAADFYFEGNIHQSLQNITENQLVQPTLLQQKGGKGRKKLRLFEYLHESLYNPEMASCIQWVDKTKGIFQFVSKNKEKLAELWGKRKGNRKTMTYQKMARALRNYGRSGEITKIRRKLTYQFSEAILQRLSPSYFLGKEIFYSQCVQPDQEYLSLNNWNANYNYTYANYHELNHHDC
# How it was run: as §1
# ELF4 = ELF4 (Homo sapiens, UniProt Q99607 1-663); conditions: protein: recombinant; tags: N-terminal GST; dsDNA, one strand shown
# Sequence of ELF4 (Q99607 whole entry): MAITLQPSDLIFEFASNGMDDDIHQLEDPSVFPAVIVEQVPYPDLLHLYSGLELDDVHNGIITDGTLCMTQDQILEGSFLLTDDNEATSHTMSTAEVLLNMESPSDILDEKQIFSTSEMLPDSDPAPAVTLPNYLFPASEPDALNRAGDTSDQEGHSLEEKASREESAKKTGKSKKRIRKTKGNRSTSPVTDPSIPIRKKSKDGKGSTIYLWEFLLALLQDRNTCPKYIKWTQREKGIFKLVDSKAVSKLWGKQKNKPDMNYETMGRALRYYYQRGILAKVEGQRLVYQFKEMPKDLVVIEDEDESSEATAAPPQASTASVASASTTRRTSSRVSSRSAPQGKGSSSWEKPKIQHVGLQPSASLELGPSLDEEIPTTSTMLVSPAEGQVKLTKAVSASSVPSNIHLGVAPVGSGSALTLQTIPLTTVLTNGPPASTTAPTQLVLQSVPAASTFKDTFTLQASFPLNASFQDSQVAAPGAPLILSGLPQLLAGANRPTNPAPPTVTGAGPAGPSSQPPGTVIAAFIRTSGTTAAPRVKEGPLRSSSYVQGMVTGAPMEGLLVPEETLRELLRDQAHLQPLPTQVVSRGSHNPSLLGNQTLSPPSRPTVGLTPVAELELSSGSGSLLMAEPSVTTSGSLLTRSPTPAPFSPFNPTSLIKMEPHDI
# How it was run: as §1
# ELK4 = molecular target: T3, ELK4 (Homo sapiens, UniProt P28324-2 1-405); conditions: protein: recombinant; tags: N-terminal GST; dsDNA, one strand shown
# T3 sequence: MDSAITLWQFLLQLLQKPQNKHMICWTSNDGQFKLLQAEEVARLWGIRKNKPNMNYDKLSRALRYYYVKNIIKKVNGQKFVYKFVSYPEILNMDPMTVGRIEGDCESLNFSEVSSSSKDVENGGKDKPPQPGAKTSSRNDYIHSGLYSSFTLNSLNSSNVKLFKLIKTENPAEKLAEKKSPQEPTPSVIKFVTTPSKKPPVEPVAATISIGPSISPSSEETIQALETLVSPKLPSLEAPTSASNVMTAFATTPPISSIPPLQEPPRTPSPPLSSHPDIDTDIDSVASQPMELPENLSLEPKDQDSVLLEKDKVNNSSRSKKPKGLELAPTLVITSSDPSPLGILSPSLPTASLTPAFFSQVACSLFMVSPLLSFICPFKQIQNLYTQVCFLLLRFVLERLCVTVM
# How it was run: as §1
# ETV2 = molecular target: T4, ETV2 (Homo sapiens, UniProt O00321 1-342); conditions: protein: recombinant; tags: N-terminal GST; dsDNA, one strand shown
# T4 sequence: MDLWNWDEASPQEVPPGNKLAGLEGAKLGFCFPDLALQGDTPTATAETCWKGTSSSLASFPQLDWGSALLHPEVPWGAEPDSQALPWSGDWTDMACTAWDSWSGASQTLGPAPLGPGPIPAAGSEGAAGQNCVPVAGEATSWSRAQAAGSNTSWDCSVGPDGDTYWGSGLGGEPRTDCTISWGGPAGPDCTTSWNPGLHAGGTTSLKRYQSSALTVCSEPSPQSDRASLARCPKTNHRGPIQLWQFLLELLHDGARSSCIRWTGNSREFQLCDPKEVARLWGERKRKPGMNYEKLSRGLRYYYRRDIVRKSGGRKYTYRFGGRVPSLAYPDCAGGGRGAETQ
# How it was run: as §1
# ELF3 = molecular target: T5, ELF3 (Homo sapiens, UniProt P78545 1-371); conditions: protein: recombinant; tags: N-terminal GST; dsDNA, one strand shown
# T5 sequence: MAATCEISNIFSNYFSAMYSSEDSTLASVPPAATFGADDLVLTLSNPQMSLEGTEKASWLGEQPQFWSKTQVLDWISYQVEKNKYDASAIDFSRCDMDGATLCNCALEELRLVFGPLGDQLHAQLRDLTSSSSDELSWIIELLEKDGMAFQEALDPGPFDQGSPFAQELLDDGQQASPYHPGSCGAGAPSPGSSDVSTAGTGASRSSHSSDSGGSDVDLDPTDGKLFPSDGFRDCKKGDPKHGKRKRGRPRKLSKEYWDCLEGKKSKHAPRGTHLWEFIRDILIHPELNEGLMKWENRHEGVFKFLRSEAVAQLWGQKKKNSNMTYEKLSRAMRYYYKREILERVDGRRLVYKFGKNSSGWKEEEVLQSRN
# How it was run: as §1
# CRX = CRX (Homo sapiens, UniProt O43186 1-299); conditions: protein: recombinant; tags: N-terminal GST; dsDNA, one strand shown
# Sequence of CRX (O43186 whole entry): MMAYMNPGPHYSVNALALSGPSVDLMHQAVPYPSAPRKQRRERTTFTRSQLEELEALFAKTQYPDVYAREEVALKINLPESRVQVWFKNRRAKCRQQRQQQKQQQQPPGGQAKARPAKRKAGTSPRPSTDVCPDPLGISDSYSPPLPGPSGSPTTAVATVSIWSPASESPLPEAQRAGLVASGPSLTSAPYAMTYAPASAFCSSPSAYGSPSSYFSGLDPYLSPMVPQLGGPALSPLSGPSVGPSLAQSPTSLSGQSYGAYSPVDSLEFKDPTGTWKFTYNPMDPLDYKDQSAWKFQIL
# How it was run: as §1
# ETV1 = ETV1 (Homo sapiens, UniProt P50549 1-477); conditions: protein: recombinant; tags: N-terminal GST; dsDNA, one strand shown
# Sequence of ETV1 (P50549 whole entry): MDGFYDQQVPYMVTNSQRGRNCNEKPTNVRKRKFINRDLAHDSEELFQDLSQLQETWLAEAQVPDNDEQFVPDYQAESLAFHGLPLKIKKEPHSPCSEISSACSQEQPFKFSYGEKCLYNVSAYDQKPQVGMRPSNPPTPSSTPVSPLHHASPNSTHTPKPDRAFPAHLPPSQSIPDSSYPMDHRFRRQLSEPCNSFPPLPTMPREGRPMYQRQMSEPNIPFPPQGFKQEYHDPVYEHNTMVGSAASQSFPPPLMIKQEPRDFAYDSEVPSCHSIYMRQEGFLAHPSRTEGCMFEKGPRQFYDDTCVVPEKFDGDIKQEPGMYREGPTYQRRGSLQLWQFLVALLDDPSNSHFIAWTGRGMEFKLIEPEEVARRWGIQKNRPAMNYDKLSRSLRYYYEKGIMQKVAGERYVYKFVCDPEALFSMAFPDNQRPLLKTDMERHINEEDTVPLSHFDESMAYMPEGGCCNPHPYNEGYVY
# How it was run: as §1
# ERF = molecular target: T6, ERF (Homo sapiens, UniProt P50548 1-548); conditions: protein: recombinant; tags: N-terminal GST; dsDNA, one strand shown
# T6 sequence: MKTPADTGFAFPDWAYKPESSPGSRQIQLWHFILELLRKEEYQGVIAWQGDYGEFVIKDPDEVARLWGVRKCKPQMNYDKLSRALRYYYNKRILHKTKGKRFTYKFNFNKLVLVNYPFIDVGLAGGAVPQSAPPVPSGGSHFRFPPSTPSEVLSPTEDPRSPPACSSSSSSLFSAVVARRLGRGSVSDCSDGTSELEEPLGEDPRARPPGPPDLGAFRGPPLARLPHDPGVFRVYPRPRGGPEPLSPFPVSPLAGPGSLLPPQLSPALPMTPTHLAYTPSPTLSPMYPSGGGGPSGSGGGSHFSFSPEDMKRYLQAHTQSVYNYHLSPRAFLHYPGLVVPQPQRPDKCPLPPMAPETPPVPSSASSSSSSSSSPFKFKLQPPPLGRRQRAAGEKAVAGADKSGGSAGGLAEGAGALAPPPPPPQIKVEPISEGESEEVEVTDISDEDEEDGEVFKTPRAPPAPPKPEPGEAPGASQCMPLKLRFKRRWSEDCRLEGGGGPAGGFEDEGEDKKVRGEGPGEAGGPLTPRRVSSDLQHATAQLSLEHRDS
# How it was run: as §1
# ETV3L = molecular target: T7, ETV3L (Homo sapiens, UniProt Q6ZN32 1-361); conditions: protein: recombinant; tags: N-terminal GST; dsDNA, one strand shown
# T7 sequence: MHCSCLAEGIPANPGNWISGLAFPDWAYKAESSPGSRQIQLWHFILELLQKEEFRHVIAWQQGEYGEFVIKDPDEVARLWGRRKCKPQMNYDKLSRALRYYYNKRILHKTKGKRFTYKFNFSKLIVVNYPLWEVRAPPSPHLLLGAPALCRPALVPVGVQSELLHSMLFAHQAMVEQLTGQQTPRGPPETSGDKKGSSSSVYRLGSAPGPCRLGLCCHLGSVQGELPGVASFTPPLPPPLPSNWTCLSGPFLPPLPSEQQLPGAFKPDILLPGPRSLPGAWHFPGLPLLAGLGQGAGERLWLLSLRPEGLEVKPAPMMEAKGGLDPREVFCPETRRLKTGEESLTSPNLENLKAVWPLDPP
# How it was run: as §1
# ETS2 = molecular target: T8, ETS2 (Homo sapiens, UniProt P15036 1-469); conditions: protein: recombinant; tags: N-terminal GST; dsDNA, one strand shown
# T8 sequence: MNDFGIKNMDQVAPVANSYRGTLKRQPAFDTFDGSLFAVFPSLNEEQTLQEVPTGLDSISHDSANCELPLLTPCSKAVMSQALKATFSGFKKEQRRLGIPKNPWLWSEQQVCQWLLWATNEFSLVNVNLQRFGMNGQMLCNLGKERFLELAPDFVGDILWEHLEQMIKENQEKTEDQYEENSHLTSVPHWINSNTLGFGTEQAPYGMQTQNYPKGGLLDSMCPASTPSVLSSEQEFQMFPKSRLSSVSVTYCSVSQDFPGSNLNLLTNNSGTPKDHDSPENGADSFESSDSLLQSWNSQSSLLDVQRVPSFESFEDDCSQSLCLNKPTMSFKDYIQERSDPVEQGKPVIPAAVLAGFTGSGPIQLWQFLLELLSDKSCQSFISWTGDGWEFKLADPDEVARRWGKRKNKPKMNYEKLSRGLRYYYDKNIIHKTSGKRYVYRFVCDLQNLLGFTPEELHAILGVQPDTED
# How it was run: as §1
# SPDEF = molecular target: T9, SPDEF (Homo sapiens, UniProt O95238 1-335); conditions: protein: recombinant; tags: N-terminal GST; dsDNA, one strand shown
# T9 sequence: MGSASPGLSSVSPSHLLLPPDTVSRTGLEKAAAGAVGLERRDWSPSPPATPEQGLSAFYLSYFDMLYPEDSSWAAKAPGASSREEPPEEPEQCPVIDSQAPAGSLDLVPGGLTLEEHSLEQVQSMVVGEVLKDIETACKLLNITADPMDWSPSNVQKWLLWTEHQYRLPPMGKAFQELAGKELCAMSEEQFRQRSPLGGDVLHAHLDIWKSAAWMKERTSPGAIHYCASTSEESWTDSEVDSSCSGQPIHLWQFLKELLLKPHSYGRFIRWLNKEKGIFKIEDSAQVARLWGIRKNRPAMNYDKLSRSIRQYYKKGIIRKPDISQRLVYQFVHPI
# How it was run: as §1
# ETV7 = molecular target: T10, ETV7 (Homo sapiens, UniProt Q9Y603 1-341); conditions: protein: recombinant; tags: N-terminal GST; dsDNA, one strand shown
# T10 sequence: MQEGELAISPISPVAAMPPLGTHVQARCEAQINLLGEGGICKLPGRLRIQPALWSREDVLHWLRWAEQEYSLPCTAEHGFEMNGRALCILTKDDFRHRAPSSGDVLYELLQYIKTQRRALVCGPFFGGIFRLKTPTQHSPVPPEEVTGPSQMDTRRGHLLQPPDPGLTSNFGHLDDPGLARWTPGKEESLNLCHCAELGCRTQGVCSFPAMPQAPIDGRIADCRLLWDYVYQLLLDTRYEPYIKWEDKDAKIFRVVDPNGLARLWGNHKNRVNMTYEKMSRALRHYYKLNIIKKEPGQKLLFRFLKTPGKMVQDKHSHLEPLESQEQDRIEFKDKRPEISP
# How it was run: as §1
# ELF5 = molecular target: T11, ELF5 (Homo sapiens, UniProt Q9UKW6-2 1-255); conditions: protein: recombinant; tags: N-terminal GST; dsDNA, one strand shown
# T11 sequence: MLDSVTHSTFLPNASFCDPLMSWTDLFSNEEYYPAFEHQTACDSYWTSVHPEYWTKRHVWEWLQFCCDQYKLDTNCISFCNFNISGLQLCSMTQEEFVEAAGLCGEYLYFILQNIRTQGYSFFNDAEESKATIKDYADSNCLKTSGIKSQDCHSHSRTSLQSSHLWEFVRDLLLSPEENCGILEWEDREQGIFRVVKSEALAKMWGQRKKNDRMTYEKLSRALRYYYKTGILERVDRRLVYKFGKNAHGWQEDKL
# How it was run: as §1
# ETV3 = molecular target: T12, ETV3 (Homo sapiens, UniProt P41162-2 1-143); conditions: protein: recombinant; tags: N-terminal GST; dsDNA, one strand shown
# T12 sequence: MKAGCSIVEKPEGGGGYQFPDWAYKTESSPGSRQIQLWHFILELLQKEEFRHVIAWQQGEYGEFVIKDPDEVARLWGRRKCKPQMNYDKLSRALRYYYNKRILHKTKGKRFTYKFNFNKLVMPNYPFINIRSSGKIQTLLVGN
# How it was run: as §1
# ETV6 = ETV6 (Homo sapiens, UniProt P41212 1-452); conditions: protein: recombinant; tags: N-terminal GST; dsDNA, one strand shown
# Sequence of ETV6 (P41212 whole entry): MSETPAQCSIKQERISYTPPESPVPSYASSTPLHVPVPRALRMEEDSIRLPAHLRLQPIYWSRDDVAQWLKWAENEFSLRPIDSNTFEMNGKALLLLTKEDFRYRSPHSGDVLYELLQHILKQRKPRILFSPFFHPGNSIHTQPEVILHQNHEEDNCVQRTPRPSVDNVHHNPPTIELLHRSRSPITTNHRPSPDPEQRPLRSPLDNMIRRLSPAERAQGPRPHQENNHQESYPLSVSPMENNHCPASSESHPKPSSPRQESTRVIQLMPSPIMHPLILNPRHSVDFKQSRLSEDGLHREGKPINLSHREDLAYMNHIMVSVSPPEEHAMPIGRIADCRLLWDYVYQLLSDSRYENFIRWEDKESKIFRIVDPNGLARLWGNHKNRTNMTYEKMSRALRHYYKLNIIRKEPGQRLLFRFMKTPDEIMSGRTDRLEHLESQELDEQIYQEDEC
# How it was run: as §1
sequence,measurement,setting,value
TCCTGG,binding signal,FEV,"1.46 fold enrichment (6-mer frequency, TF over GST control)"
same,binding signal,ETV5,"1.68 fold enrichment (6-mer frequency, TF over GST control)"
same,binding signal,HSF1,"1.29 fold enrichment (6-mer frequency, TF over GST control)"
same,binding signal,SPIC,"1.54 fold enrichment (6-mer frequency, TF over GST control)"
same,binding signal,ELF4,"1.53 fold enrichment (6-mer frequency, TF over GST control)"
same,binding signal,ELK4,"1.38 fold enrichment (6-mer frequency, TF over GST control)"
same,binding signal,ETV2,"2.03 fold enrichment (6-mer frequency, TF over GST control)"
same,binding signal,ELF3,"1.17 fold enrichment (6-mer frequency, TF over GST control)"
same,binding signal,CRX,"1.27 fold enrichment (6-mer frequency, TF over GST control)"
same,binding signal,ETV1,"1.68 fold enrichment (6-mer frequency, TF over GST control)"
same,binding signal,ERF,"1.43 fold enrichment (6-mer frequency, TF over GST control)"
same,binding signal,ETV3L,"1.83 fold enrichment (6-mer frequency, TF over GST control)"
same,binding signal,ETS2,"1.82 fold enrichment (6-mer frequency, TF over GST control)"
same,binding signal,SPDEF,"2.13 fold enrichment (6-mer frequency, TF over GST control)"
same,binding signal,ETV7,"1.56 fold enrichment (6-mer frequency, TF over GST control)"
same,binding signal,ELF5,"2.35 fold enrichment (6-mer frequency, TF over GST control)"
same,binding signal,ETV3,"1.74 fold enrichment (6-mer frequency, TF over GST control)"
same,binding signal,ETV6,"1.77 fold enrichment (6-mer frequency, TF over GST control)"
